Results from PubChem BioAssay.
Activity calls are given as the source filed them. Unless noted, no stated cut-off is given here; in the data, active means inhibition above about 80%; inactive means the rest.

Tests used:
[1] = LFS_MB_P medulloblastoma growth inhibition, cell-based, chromothripsis tumors, cisplatin or BGB combos (AID 1671449); conditions: LFS_MB_P medulloblastoma cells;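 further: cells exposed for 96 hours; 0% = vehicle DMSO and 100% = killing by high DMSO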
[2] = HDN33 neuroblastoma growth inhibition, cell-based, chromothripsis tumors, cisplatin or BGB combos (AID 1671450); conditions: HDN33 neuroblastoma cells, stronger effect = higher value;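 further: cells exposed to compound for four days; 0% = vehicle DMSO and 100% = cell killing by high DMSO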
[3] = ICB984 medulloblastoma cell growth inhibition, synergistic combos for chromothripsis tumors, cisplatin or BGB combos (AID 1671451; call rule not given here;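 further: cells exposed for 96 hours before readout; 0% = vehicle DMSO and 100% = killing by high DMSO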); conditions: ICB984 medulloblastoma cells, drug combinations, stronger effect = higher value
[4] = LFS_MB_1R medulloblastoma cell growth inhibition, synergistic combos for chromothripsis tumors, cisplatin or BGB combos (AID 1671452); conditions: LFS_MB_1R medulloblastoma cells, stronger effect = higher value;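 further: cells exposed for 96 hours before readout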
[5] = HTB85 osteosarcoma cell growth inhibition, synergistic combos for chromothripsis tumors, BGB or cisplatin IC20 combos (AID 1671453); conditions: HTB85 osteosarcoma cells, drug combinations, stronger effect = higher value;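 further: cells exposed for 96 hours before readout; 0% = vehicle DMSO and 100% = high DMSO killing control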
[6] = CRL2098 osteosarcoma cell growth inhibition, synergistic combos for chromothripsis tumors, BGB or cisplatin IC20 combos (AID 1671454); conditions: CRL2098 osteosarcoma cells, drug combinations, stronger effect = higher value;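 further: cells exposed for 96 h before readout; 0% = vehicle DMSO and 100% = killing by high DMSO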
[7] = HD-MB03 medulloblastoma cell growth inhibition, synergistic combos for chromothripsis tumors, BGB or cisplatin IC20 combos (AID 1671455; in the data active means inhibition above about 83%;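 further: 0% = vehicle DMSO and 100% = high DMSO as cytotoxic control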); conditions: HD-MB03 medulloblastoma cells, stronger effect = higher value
[8] = UWB1.289 ovarian carcinoma cell growth inhibition, synergistic combos for chromothripsis tumors, BGB or cisplatin combos (AID 1671456); conditions: UWB1.289 ovarian carcinoma cells, stronger effect = higher value;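 further: cells exposed to compound for four days; 0% = vehicle DMSO and 100% = killing by high DMSO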
[9] = LFS_MB_2R medulloblastoma cell growth inhibition, synergistic combos for chromothripsis tumors, cisplatin combos (AID 1671457); conditions: LFS_MB_2R medulloblastoma cells, stronger effect = higher value;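 further: cells exposed to compound for four days before readout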
[10] = MDA-MB-436 breast carcinoma cell growth inhibition, synergistic combos for chromothripsis tumors, BGB or cisplatin combos (AID 1671458; call rule not given here;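 further: cells exposed for 96 hours; 0% = vehicle DMSO and 100% = killing by high DMSO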); conditions: MDA-MB-436 breast carcinoma growth inhibition, drug combinations, stronger effect = higher value
[11] = UWB1.289_BRCA1 ovarian cancer growth, cell-based, BGB or cisplatin combinations (AID 1671459); conditions: UWB1.289 BRCA1 ovarian carcinoma, drug combinations, stronger effect = higher value
[12] = human astrocyte viability loss, single and combined drugs, cytotoxicity control for chromothriptic childhood tumor combination screen, cell-based, BGB or cisplatin IC20 combos (AID 1671460); conditions: Human astrocytes, drug combinations, stronger effect = higher value;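 further: cells exposed to compounds for 96 hours before viability readout; 0% = vehicle and 100% = killing control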
[13] = growth inhibition of BT084 medulloblastoma cells, cell-based, ICGC_MB145, cisplatin and BGB IC40 combos (AID 1671461); conditions: drug combinations, stronger effect = higher value;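 further: cells exposed to drugs for 96 hours; 0% = vehicle DMSO and 100% = high DMSO full killing control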
[14] = growth inhibition of RCMB18 medulloblastoma cells, cell-based, cisplatin and BGB IC40 combos (AID 1671462); conditions: stronger effect = higher value;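 further: cells exposed to compound for four days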
[15] = growth inhibition of CRL1545 osteosarcoma cells, cell-based, cisplatin and BGB IC20 combos (AID 1671464); conditions: stronger effect = higher value;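 further: cells exposed to compound for 96 hours before readout; 0% = vehicle DMSO and 100% = high DMSO killing control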
[16] = viability rescue of complex I mutant cybrids, primary screen, cell-based, galactose medium, ATP luminescence (AID 1645843;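 active means z-score of at least 1.8 in each of two replicates, scored against plate mean and spread of sample wells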;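 further: positive z means more ATP and so rescue of galactose-driven cybrid death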); conditions: complex I mutant cybrid cells, 72 h, stronger effect = higher value
[17] = at 0.5 µM, stronger effect = higher value
[18] = measured here: combination with BGB IC20, at 0.005 µM
[19] = measured here: combination with BGB IC40, at 0.005 µM
[20] = measured here: combination with BGB IC40, at 0.05 µM
[21] = measured here: combination with cisplatin, at 0.5 µM, stronger effect = higher value
[22] = measured here: combination with cisplatin, at 5 µM, stronger effect = higher value
[23] = measured here: with BGB IC20 combination, at 0.5 µM
[24] = measured here: with cisplatin IC20 combination, at 0.5 µM
[25] = measured here: 5 uM single agent, at 5 µM
[26] = measured here: combination with cisplatin, at 0.5 µM
[27] = measured here: combination with cisplatin, at 5 µM
[28] = measured here: with BGB IC20, at 0.5 µM
[29] = measured here: with BGB IC20, at 5 µM
[30] = measured here: with cisplatin IC20, at 0.5 µM
[31] = measured here: with cisplatin IC20, at 5 µM
[32] = measured here: combination with BGB at IC20, at 0.5 µM
[33] = measured here: combination with cisplatin at IC20, at 0.5 µM
[34] = measured here: combo with BGB at IC20, at 0.5 µM
[35] = measured here: combo with cisplatin at IC20, at 0.5 µM
[36] = measured here: inhibition with BGB combination, at 0.05 µM
[37] = measured here: inhibition with cisplatin combination, at 0.05 µM
[38] = measured here: BGB combination, at 0.5 µM
[39] = measured here: BGB combination, at 5 µM
[40] = measured here: cisplatin combination, at 0.5 µM
[41] = measured here: cisplatin combination, at 5 µM
[42] = BGB combination, concentration series, at 5 µM
[43] = cisplatin combination, concentration series, at 5 µM
[44] = measured here: combo with BGB IC20, at 0.5 µM
[45] = measured here: combo with cisplatin IC20, at 0.5 µM
[46] = cisplatin combination, at 0.5 µM
[47] = measured here: BGB IC40 combination 0.05 uM, at 0.05 µM
[48] = measured here: BGB IC40 combination, at 0.05 µM

## O=C(CCCCCCC(=O)NO)NO
[1]; [17]
  inhibition: -16.3% (inactive)
[1]; [18]
  inhibition: 3.43%
[1]; [19]
  inhibition: -7.94%
[1]; [20]
  inhibition: -3.7%
[1]; [21]
  inhibition: -17.1%
[1]; [22]
  inhibition: 37.5%
[2]; BGB combo, at 5 µM
  inhibition: 16.4%
[2]; at 0.5 µM
  inhibition: -16.1% (inactive)
[2]; cisplatin combo, at 5 µM
  inhibition: -6.26%
[2]; [23]
  inhibition: -13.7%
[2]; [24]
  inhibition: -21.3%
[2]; single agent, at 5 µM
  inhibition: -0.771%
[3]; BGB IC20 combo, at 0.005 µM
  inhibition: -20.4%
[3]; BGB IC40 combo, at 0.005 µM
  inhibition: -41.1%
[3]; BGB IC40 combo, at 0.05 µM
  inhibition: -25.8%
[3]; at 0.5 µM
  inhibition: -27% (inactive)
[3]; cisplatin combo, at 0.05 µM
  inhibition: -30.8%
[3]; cisplatin combo, at 0.5 µM
  inhibition: -31.2%
[3]; cisplatin combo, at 5 µM
  inhibition: -49.1%
[3]; [25]
  inhibition: -5.09%
[4]; at 0.5 µM
  inhibition: -25% (inactive)
[4]; [20]
  inhibition: -41%
[4]; [26]
  inhibition: -39.7%
[4]; [27]
  inhibition: -49.3%
[5]; at 0.5 µM
  inhibition: -16.4% (inactive)
[5]; [28]
  inhibition: -21.4%
[5]; [29]
  inhibition: 7.58%
[5]; [30]
  inhibition: -13.1%
[5]; [31]
  inhibition: -1.96%
[5]; single agent, at 5 µM
  inhibition: 8.05%
[6]; at 0.5 µM
  inhibition: -49.2% (inactive)
[6]; [32]
  inhibition: -52%
[6]; [33]
  inhibition: -0.415%
[7]; at 0.5 µM
  inhibition: -7.45% (inactive)
[7]; [34]
  inhibition: -12.8%
[7]; [35]
  inhibition: -0.883%
[8]; at 0.5 µM
  inhibition: -11.1% (inactive)
[8]; [36]
  inhibition: 12.4%
[8]; [37]
  inhibition: -20.9%
[9]; at 0.5 µM
  inhibition: 7.53% (inactive)
[9]; [26]
  inhibition: -13.9%
[9]; [27]
  inhibition: 4.86%
[10]; at 0.5 µM
  inhibition: -5.23% (inactive)
[10]; [38]
  inhibition: 0.608%
[10]; [39]
  inhibition: 5.89%
[10]; [40]
  inhibition: -7.76%
[10]; [41]
  inhibition: 14.4%
[11]; [42]
  inhibition: 21.1%
[11]; at 0.5 µM
  inhibition: -7.22% (inactive)
[11]; [43]
  inhibition: 38.6%
[12]; at 0.5 µM
  inhibition: -7.15% (inactive)
[12]; [44]
  inhibition: -3.26%
[12]; [45]
  inhibition: -13%
[13]; at 0.5 µM
  inhibition: -7.26% (inactive)
[13]; [46]
  inhibition: -13%
[13]; cisplatin combination, at 5 µM
  inhibition: 18.3%
[13]; [47]
  inhibition: -15.2%
[13]; single agent, at 5 µM
  inhibition: 28.5%
[14]; at 0.5 µM
  inhibition: -4.15% (inactive)
[14]; cisplatin combo, at 5 µM
  inhibition: 6.83%
[14]; [48]
  inhibition: -1.04%
[14]; [26]
  inhibition: -1.18%
[14]; single agent, at 5 µM
  inhibition: -14.5%
[15]; at 0.5 µM
  inhibition: -30.5% (inactive)
[15]; [23]
  inhibition: -55.7%
[15]; [24]
  inhibition: -17.9%
[15]; single agent, at 0.05 µM
  inhibition: -50.7%
[15]; single agent, at 5 µM
  inhibition: -1.16%

## CC(C)c1n[nH]c2c1CN(C(=O)C1CCCCCC1)CC2
[16]
  z-score: -0.485 (inactive)

## O=c1[nH]c(=S)[nH]c2nc(-c3ccccc3)c(-c3ccccc3)nc12
[1]; [17]
  inhibition: -4.47% (inactive)
[1]; [18]
  inhibition: -16.2%
[1]; [19]
  inhibition: -17.7%
[1]; [20]
  inhibition: -55%
[1]; [21]
  inhibition: -17.6%
[1]; [22]
  inhibition: -30.5%
[2]; BGB combo, at 5 µM
  inhibition: -12.8%
[2]; at 0.5 µM
  inhibition: -3.23% (inactive)
[2]; cisplatin combo, at 5 µM
  inhibition: -3.41%
[2]; [23]
  inhibition: -5.44%
[2]; [24]
  inhibition: 12.5%
[2]; single agent, at 5 µM
  inhibition: 8.28%
[3]; BGB IC20 combo, at 0.005 µM
  inhibition: -5.97%
[3]; BGB IC40 combo, at 0.005 µM
  inhibition: -18.7%
[3]; BGB IC40 combo, at 0.05 µM
  inhibition: -15.7%
[3]; at 0.5 µM
  inhibition: -20.3% (inactive)
[3]; cisplatin combo, at 0.05 µM
  inhibition: -19.8%
[3]; cisplatin combo, at 0.5 µM
  inhibition: -15.9%
[3]; cisplatin combo, at 5 µM
  inhibition: -36.6%
[3]; [25]
  inhibition: 8.29%
[4]; at 0.5 µM
  inhibition: -12.5% (inactive)
[4]; [20]
  inhibition: -14.1%
[4]; [26]
  inhibition: -36.2%
[4]; [27]
  inhibition: -28.2%
[5]; at 0.5 µM
  inhibition: -2.11% (inactive)
[5]; [28]
  inhibition: -2.07%
[5]; [29]
  inhibition: -2.27%
[5]; [30]
  inhibition: -3.18%
[5]; [31]
  inhibition: -32%
[5]; single agent, at 5 µM
  inhibition: 0.689%
[6]; at 0.5 µM
  inhibition: -39.5% (inactive)
[6]; [32]
  inhibition: -21.3%
[6]; [33]
  inhibition: -56.3%
[7]; at 0.5 µM
  inhibition: 1.96% (inactive)
[7]; [34]
  inhibition: -7.2%
[7]; [35]
  inhibition: 15.9%
[8]; at 0.5 µM
  inhibition: 8.37% (inactive)
[8]; [36]
  inhibition: 69.6%
[8]; [37]
  inhibition: 18.6%
[9]; at 0.5 µM
  inhibition: -9.62% (inactive)
[9]; [26]
  inhibition: -6.67%
[9]; [27]
  inhibition: 4.64%
[10]; at 0.5 µM
  inhibition: -2.86% (inactive)
[10]; [38]
  inhibition: -6.6%
[10]; [39]
  inhibition: -11.7%
[10]; [40]
  inhibition: 0.551%
[10]; [41]
  inhibition: -30.7%
[11]; [42]
  inhibition: 8.97%
[11]; at 0.5 µM
  inhibition: 3.94% (inactive)
[11]; [43]
  inhibition: -14.9%
[12]; at 0.5 µM
  inhibition: 4.94% (inactive)
[12]; [44]
  inhibition: 4.6%
[12]; [45]
  inhibition: -1.31%
[13]; at 0.5 µM
  inhibition: -2.6% (inactive)
[13]; [46]
  inhibition: -10.5%
[13]; cisplatin combination, at 5 µM
  inhibition: 0.186%
[13]; [47]
  inhibition: -24.1%
[13]; single agent, at 5 µM
  inhibition: 0.55%
[14]; at 0.5 µM
  inhibition: -2.13% (inactive)
[14]; cisplatin combo, at 5 µM
  inhibition: -6.02%
[14]; [48]
  inhibition: -12.2%
[14]; [26]
  inhibition: 41.9%
[14]; single agent, at 5 µM
  inhibition: -34.1%
[15]; at 0.5 µM
  inhibition: -17.1% (inactive)
[15]; [23]
  inhibition: -18.6%
[15]; [24]
  inhibition: -18.2%
[15]; single agent, at 0.05 µM
  inhibition: -5.63%
[15]; single agent, at 5 µM
  inhibition: -50.2%
